Experiment [1] can be described thus: Viability qHTS for spleen associated tyrosine kinase inhibitor (SYKi) naive MV4-11 cells (AID 1963823). Further: nearly all actives have a fitted effect of over 40% in size. In a few lines:
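Seeding of 500 SYKi-naive MV4-11 cells per well onto pre-dispensed compounds preceded a 72 hr incubation at 37 C. Luminescent CellTiter-Glo signal, read after 10 min at room temperature, reflected viable cells.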
Background: In qHTS, concentration-response curves come from the screen itself.

Experiment [2] can be described thus: Viability qHTS for spleen associated tyrosine kinase inhibitor (SYKi) drug resistant MV4-11 cells (AID 1963824). Further: nearly all actives have a fitted effect of over 35% in size. The gist of the method:
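SYK-inhibitor-resistant MV4-11 AML cells were seeded at 500 per well onto compound and cultured 72 hours (37 °C, 5% CO2). CellTiter-Glo was then added, and after 10 min at room temperature, luminescence gave viability.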

Experiment [3] can be described thus: Cellular viability qHTS for adrenocortical cancer (ACC) cell line SW-13 (AID 1963989). Further: nearly all actives have a fitted effect of over 65% in size.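 On activity (max response): cells grown in serum-free medium with ITS supplement; on the % scale 0 is the no-effect control and ±100 the full control effect.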 Conditions: SW-13 ACC cells viability, CellTiter-Glo, 48 h; activity (max response): active compounds read low. The gist of the method:
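IC50 and maximal-response values come from four-parameter logistic fits of titration data. SW-13 cells in serum-free medium received compounds (up to 46 uM final) for 48 h before CellTiter-Glo luminescence.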

A short description of experiment [4]: Cellular viability qHTS for adrenocortical cancer (ACC) cell line NCI-H295R (AID 1963990). Further: nearly all actives have a fitted effect of over 60% in size. In a few lines: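 Adrenocortical carcinoma cells, suspended at 300 000 cells/mL in serum-free DMEM plus ITS, rested overnight before pin transfer of compound. After two days' incubation, ATP-dependent luminescence was recorded and curve-fitted.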
Experiment [5] in a line: Quantitative highthroughput screen to assess conditional lethalithy of SEM cells grown in RPMI1640 with unreated serum (RPMI+s) (AID 1963883). Further: nearly all actives have a fitted effect of over 35% in size. The gist of the method: (§1)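 Each medium arm—HPLM with 10% dialyzed FBS, or RPMI1640 with 5 mM glucose and 10% untreated or dialyzed FBS—was screened against an 11-point, 3-fold compound titration for 48 h at 37 °C, with CellTiter-Glo luminescence as endpoint.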

A short description of experiment [6]: Quantitative highthroughput screen to assess conditional lethalithy of P12 Ichikawa cells grown in Human Plasma-Like Medium with dialyzed fetal bovine serum (HPLM+ds) (AID 1963879). Further: nearly all actives have a fitted effect of over 35% in size. On Viability: series mostly up to about 46 µM. Conditions: Potency: viability. In a few lines: as §1
A short description of experiment [7]: Quantitative highthroughput screen to assess conditional lethalithy of SEM cells grown in Human Plasma-Like Medium with dialyzed fetal bovine serum (HPLM+ds) (AID 1963882). Further: nearly all actives have a fitted effect of over 35% in size. On Viability: series mostly up to about 46 µM. The gist of the method:
as §1

Experiment [8] can be described thus: Quantitative highthroughput screen to assess conditional lethalithy of P12 Ichikawa cells grown in RPMI1640 with dialyzed fetal bovine serum (RPMI+ds) (AID 1963880). Further: nearly all actives have a fitted effect of over 35% in size.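 On Viability: 100% = DMSO wells and 0% = empty wells on each plate.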 Conditions: Potency: P12-Ichikawa viability. The gist of the method:
as §1

Experiment [9] in a line: Quantitative highthroughput screen to assess conditional lethalithy of SEM cells grown in RPMI1640 with dialyzed fetal bovine serum (RPMI+ds) (AID 1963884). Further: nearly all actives have a fitted effect of over 35% in size.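 On Viability: series mostly up to about 46 µM; 100% = DMSO control wells and 0% = empty wells without cells.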 In a few lines:
as §1

Experiment [10] in a line: Quantitative highthroughput screen to assess conditional lethalithy of P12 Ichikawa cells grown in RPMI1640 with untreated serum (RPMI+s) (AID 1963881). Further: nearly all actives have a fitted effect of over 35% in size.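 On Viability: series mostly up to about 46 µM; 100% = DMSO wells and 0% = empty wells without cells.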 Conditions: Potency: viability. The gist of the method:
as §1

“And” between values parts separate entries of the source, which are not always exact repeats. Equal entries are not always repeated. Records with an inconclusive call do not appear. Unmarked numbers belong to inactive results. The source made the active and inactive calls. The call rests on the fitted dose curve; in most records, active means well fitted curve in the direction sought with a large enough effect; inconclusive means small, poorly fitted or top-dose-only effect, or another doubt; inactive means no such curve, though single readings can be large; an effect the other way counts as inactive or inconclusive.
Potency means the concentration at half of the fitted maximal effect.

In the case of `CC(C)=CC1C(C(=O)OCN2C(=O)C3=C(CCCC3)C2=O)C1(C)C` (stereo unspecified), the Potency entry in [1], in [2] and in experiment [4] was “inactive” throughout. Moreover, the activity (max response) in experiment [3] was -13.2%.

Turning to `C[C@H]1C(=O)O[C@@H]2CCN3CC=C(COC(=O)[C@](C)(O)[C@]1(C)O)[C@H]23`, the Potency result in [1] and in experiment [2] was “inactive” each time. For the same compound, the activity (max response) in experiment [3] was -4.54%.

As to `CC(C(=O)c1ccccc1)N(C)C` (stereo unspecified), the Potency entry in experiment [1] and in [2] was “inactive” throughout. The activity (max response) in experiment [3] is 8.81%.

With `c1ccc2c(c1)Nc1ccccc1S2`, the Potency result in experiment [1] and in experiment [2] was “inactive” throughout. Also, the activity (max response) in experiment [3] was -23.4%.

With `Cc1ccc2c(c1)C1CN(C)CCC1N2` (stereo unspecified), the Potency entry in experiment [1] and in experiment [2] was “inactive” each time. In experiment [3], the activity (max response) is -4.86%.

Turning to `C[C@H]1CCC/C=C/C2C[C@H](O)C[C@H]2[C@H](O)/C=C/C(=O)O1` (stereo partly specified), the Potency in [1] is 184 nM (active) and 148 nM (active); in [2] it was 92 nM (active) and 118 nM (active); in experiment [3] it was 0.282 µM (active).

Consider `Cc1ccc(S(=O)(=O)N[C@@H](CCCCN)C(=O)CCl)cc1`, for which the Potency result in experiment [1], in [2] and in experiment [4] was “inactive” each time. Moreover, in [3], the activity (max response) is 15.2%.

`CCN1CCN(C(=O)Cc2ccc(Nc3ncc(F)c(Nc4ccc(C(=O)Nc5ccccc5Cl)cc4)n3)cc2)CC1`: the Potency in experiment [1] is 0.468 µM (active); in experiment [2], 0.525 µM (active); in [5] it was 5.9 µM (active); in experiment [4], 3.55 µM (active).

In the case of `O=C(O)c1nn(Cc2ccc(Cl)cc2Cl)c2ccccc12`, the Potency entry in experiment [1], in experiment [2], in [6], in [7] and in experiment [4] was “inactive” each time. In experiment [3], the activity (max response) is 8.06% and -12.7%.

Turning to `O=C(N[C@H]1CN2CCC1CC2)c1ccc(Cl)cc1`, the Potency result in [1], in [2], in [8], in experiment [7], in experiment [9] and in experiment [4] was “inactive” in each case. For the same compound, in [3], the activity (max response) was 3.8%.

For `CNC(=O)N1N=C(c2ccc(N)cc2)c2cc3c(cc2CC1C)OCO3` (stereo unspecified), the Potency is 1.84 µM (active) in experiment [1]; 2.31 µM (active) in experiment [2]; 10.5 µM (active) in experiment [7]; 8.33 µM (active) in experiment [5]; 5.9 µM (active) in experiment [9].

In the case of `CCCCCCCCCC(=O)O[C@H]1CC[C@H]2[C@@H]3CCC4=CC(=O)CC[C@@H]4[C@H]3CC[C@]12C`, the Potency entry in experiment [1], in experiment [2] and in experiment [4] was “inactive” in each case. In addition, the activity (max response) in experiment [3] was 6.32%.

On to `CC(C)=C[C@@H]1[C@@H](C(=O)OCc2coc(Cc3ccccc3)c2)C1(C)C`, for which the Potency entry in experiment [1] and in [2] was “inactive” each time. Moreover, in experiment [3], the activity (max response) is -18.7%.

Regarding `Clc1ccc(COC(Cn2ccnc2)c2ccc(Cl)cc2Cl)cc1` (stereo unspecified), the Potency in experiment [1] is 8.33 µM (active); in [2], 8.33 µM (active); in [3] it was 25.1 µM (active); in experiment [4] it was 22.4 µM (active).

As for `CCCC[N+]1(C)[C@H]2CC(OC(=O)[C@H](CO)c3ccccc3)C[C@H]1[C@H]1O[C@H]12` (stereo partly specified), the Potency entry in experiment [1], in [2], in experiment [10], in experiment [7], in [9] and in experiment [4] was “inactive” each time. Further, in experiment [3], the activity (max response) is -1.99%.

On to `Cc1nnc2n1-c1sc(CCC(=O)N3CCOCC3)cc1C(c1ccccc1Cl)=NC2`, for which the Potency entry in experiment [1] and in experiment [2] was “inactive” each time. Moreover, in [3], the activity (max response) was 5.36%.

Turning to `COC[C@H]1OC(=O)c2coc3c2[C@@]1(C)C1=C(C3=O)[C@@H]2CC[C@H](O)[C@@]2(C)C[C@H]1OC(C)=O`, the Potency in [1] and in [2] was 1.66 µM (active) throughout. Also, in experiment [3], the activity (max response) was -16.1%.

For `CC1=C(O)C(=O)C=C2C1=CC=C1[C@@]2(C)CC[C@@]2(C)[C@@H]3C[C@](C)(C(=O)O)CC[C@]3(C)CC[C@]12C`, the Potency in experiment [1] was 0.59 µM (active); in experiment [2], 0.468 µM (active); in experiment [7], 2.64 µM (active); in experiment [5], 2.64 µM (active); in [3], 4.47 µM (active); in experiment [4], 6.31 µM (active).

As for `CNC(C)(C)Cc1ccccc1`, the Potency entry in experiment [1], in experiment [2] and in experiment [4] was “inactive” in each case. The activity (max response) in experiment [3] was -4.09%.

Take `COc1cc(C)[nH]c(=O)c1CNC(=O)c1c(C)n([C@H](C)C2CCOCC2)c2ccccc12`: the Potency result in [1], in [2] and in experiment [4] was “inactive” each time. Also, the activity (max response) in [3] was 8.24%.

On to `N[C@@H](Cc1ccc(Oc2cc(I)c(O)c(I)c2)c(I)c1)C(=O)O`, for which the Potency entry in [1] and in experiment [2] was “inactive” in each case. Also, the activity (max response) in [3] was 2.16%.

For the compound `N[C@@H](Cc1ccc(N(CCCl)CCCl)cc1)C(=O)O`, the Potency in experiment [1] is 10.6 µM (active) and 833 nM (active); in [2], 7.5 µM (active) and 742 nM (active); in experiment [6] it was 10.5 µM (active); in [10], 4.69 µM (active); in [5], 2.64 µM (active); in experiment [4], 28.2 µM (active). Besides, the activity (max response) in experiment [3] was -19.4%.

On to `CN1CCN(c2ccc([N+](=O)[O-])c3no[n+]([O-])c23)CC1`, for which the Potency in experiment [1] and in [2] was 8.33 µM (active) throughout. In addition, the Potency result in [6] and in experiment [8] was “inactive” throughout. Moreover, the activity (max response) in experiment [3] was 1.98%.

Turning to `C=CCN1C[C@H](C)N([C@H](c2ccc(C(=O)N(CC)CC)cc2)c2cccc(OC)c2)C[C@H]1C`, the Potency entry in experiment [1] and in experiment [4] was “inactive” throughout. Moreover, the viability, % of control in experiment [2] is 93.3% [at 9.25 µM]. Moreover, the activity (max response) in experiment [3] is -5.15%.

Turning to `C=C(C)[C@H]1Cc2c(ccc3c2O[C@@H]2COc4cc(OC)c(OC)cc4[C@@H]2C3=O)O1`, the Potency in experiment [1] was 0.0376 µM (active); in experiment [2] it was 0.0376 µM (active); in experiment [8], 4.69 µM (active); in experiment [10], 2.09 µM (active); in experiment [7], 5.26 µM (active); in experiment [5], 4.18 µM (active). Also, the Potency in experiment [9] is 3.72 µM (active); in [3] it was 0.0116 µM (active); in experiment [4], 0.103 µM (active).

Consider `CCN(CC)CCOC(=O)C(C)(c1ccccc1)c1ccccc1`, for which the Potency result in [1] and in experiment [2] was “inactive” in each case. In experiment [3], the activity (max response) was -13.3%.

Regarding `O=C(N[C@@H](COc1ccc2[nH]c(=O)[nH]c2c1)c1ccccc1)c1cccn(Cc2ccc(F)c(F)c2)c1=O`, the Potency is 11.6 µM (active) in experiment [1], 11.6 µM (active) in experiment [2] and 5.26 µM (active) in experiment [6].

With `O=c1[nH]c2ccccc2n1C1CCN(Cc2ccc(-c3[nH]c4cc5ncnc5cc4nc3-c3ccccc3)cc2)CC1`, the Potency is 14.8 µM (active) in [1], 1.84 µM (active) in experiment [2] and 22.4 µM (active) in experiment [4]. In addition, the Potency result in experiment [10] is “inactive”.
